Measurements reported in PubChem BioAssay AID1159580 (chemical genetic matrix, 2015).
The whole screen tested about 5,500 compounds, of which about 2,000 (36%) were called active. Roughly 18% stayed inconclusive and do not appear here. No stated cut-off is given here; in the data, active means normalized growth mostly below about 0.91 (no sharp cut-off); inconclusive means no clear call, values can overlap the other calls; inactive means mostly above about 0.92. The list shows a part of the results.

Experiment: chemical genetic growth profiling, strain panel (AID 1159580);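 further: tested at 20 µM; growth read once vehicle control cultures reached saturation at 30 °C; 1 = growth at the plate median or of vehicle wells; lower values mean less growth of the strain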
Conditions: growth OD

Measured: normalized growth

COc1ccc2c(C)cc(=O)oc2c1
inactive: S. cerevisiae deletion strains, locus YJL187C, strain SWE1 (second series), active compounds read low 1.02 | S. cerevisiae deletion strains, locus YJL187C, strain SWE1, active compounds read low 0.997 | S. cerevisiae deletion strains, locus YJR066W, strain TOR1, active compounds read low 0.933 | S. cerevisiae deletion strains, locus YKL009W, strain mrt4, active compounds read low 1.02 | S. cerevisiae deletion strains, locus YKL068W, active compounds read low 1.03 | S. cerevisiae deletion strains, locus YKL085W, strain MDH1 (second series), active compounds read low 1.01 | S. cerevisiae deletion strains, locus YKL085W, strain MDH1, active compounds read low 1.01 | S. cerevisiae deletion strains, locus YKL160W, strain elf1, active compounds read low 1 | S. cerevisiae deletion strains, locus YKL190W, strain CNB1, active compounds read low 1 | S. cerevisiae deletion strains, locus YKR001C, strain vps1, active compounds read low 1.03 | S. cerevisiae deletion strains, locus YKR026C, strain gcn3, active compounds read low 0.991 | S. cerevisiae deletion strains, locus YKR091W, strain srl3, active compounds read low 0.987 | S. cerevisiae deletion strains, locus YLL001W, strain dnm1, active compounds read low 0.986 | S. cerevisiae deletion strains, locus YLL026W, active compounds read low 1 | S. cerevisiae deletion strains, locus YLL041C, strain sdh2, active compounds read low 0.993 | S. cerevisiae deletion strains, locus YLR027C, strain aat2, active compounds read low 0.991 | S. cerevisiae deletion strains, locus YLR039C, strain RIC1, active compounds read low 1.01 | S. cerevisiae deletion strains, locus YLR058C, strain SHM2, active compounds read low 1.01 | S. cerevisiae deletion strains, locus YLR102C, strain apc9, active compounds read low 1.04 | S. cerevisiae deletion strains, locus YLR113W, strain HOG1, active compounds read low 0.998 | S. cerevisiae deletion strains, locus YLR221C, strain rsa3, active compounds read low 0.993 | S. cerevisiae deletion strains, locus YLR258W, strain gsy2, active compounds read low 0.972 | S. cerevisiae deletion strains, locus YLR262C, strain YPT6 (second series), active compounds read low 0.964 | S. cerevisiae deletion strains, locus YLR268W, strain sec22, active compounds read low 1.03 | S. cerevisiae deletion strains, locus YLR320W, strain mms22, active compounds read low 1 | S. cerevisiae deletion strains, locus YLR330W, strain CHS5, active compounds read low 1.01 | S. cerevisiae deletion strains, locus YLR342W, strain FKS1, active compounds read low 0.989 | S. cerevisiae deletion strains, locus YLR357W, strain rsc2, active compounds read low 0.966 | S. cerevisiae deletion strains, locus YLR370C, strain arc18, active compounds read low 0.997 | S. cerevisiae deletion strains, locus YLR371W, strain rom2, active compounds read low 0.998 | S. cerevisiae deletion strains, locus YLR384C, strain iki3, active compounds read low 0.996 | S. cerevisiae deletion strains, locus YLR418C, strain cdc73, active compounds read low 1.03 | S. cerevisiae deletion strains, locus YML016C, strain PPZ1, active compounds read low 1.02 | S. cerevisiae deletion strains, locus YML032C, strain rad52, active compounds read low 1.01 | S. cerevisiae deletion strains, locus YML120C, strain ndi1, active compounds read low 1.02 | S. cerevisiae deletion strains, locus YML124C, strain tub3, active compounds read low 1.02 | S. cerevisiae deletion strains, locus YMR058W, strain fet3, active compounds read low 0.987 | S. cerevisiae deletion strains, locus YMR078C, strain ctf18, active compounds read low 1.03 | S. cerevisiae deletion strains, locus YMR125W, strain sto1, active compounds read low 0.982 | S. cerevisiae deletion strains, locus YMR129W, active compounds read low 1.01 | S. cerevisiae deletion strains, locus YMR205C, strain PFK2, active compounds read low 0.988 | S. cerevisiae deletion strains, locus YMR223W, strain ubp8, active compounds read low 1.02 | S. cerevisiae deletion strains, locus YMR231W, strain pep5, active compounds read low 0.988 | S. cerevisiae deletion strains, locus YMR307W, strain GAS1, active compounds read low 0.994 | S. cerevisiae deletion strains, locus YNL067W, strain RPL9B, active compounds read low 1.01 | S. cerevisiae deletion strains, locus YNL071W, strain lat1, active compounds read low 0.976 | S. cerevisiae deletion strains, locus YNL183C, strain NPR1, active compounds read low 0.933 | S. cerevisiae deletion strains, locus YNL209W, strain ssb2, active compounds read low 1 | S. cerevisiae deletion strains, locus YNL233W, strain BNI4, active compounds read low 1.02 | S. cerevisiae deletion strains, locus YNL248C, strain rpa49, active compounds read low 0.923 | S. cerevisiae deletion strains, locus YNL250W, strain rad50, active compounds read low 1.04 | S. cerevisiae deletion strains, locus YNL271C, strain bni1, active compounds read low 1.03 | S. cerevisiae deletion strains, locus YNL298W, strain CLA4, active compounds read low 1.01 | S. cerevisiae deletion strains, locus YNL307C, strain MCK1, active compounds read low 1.04 | S. cerevisiae deletion strains, locus YNL322C, strain KRE1 (second series), active compounds read low 1 | S. cerevisiae deletion strains, locus YNL322C, strain KRE1, active compounds read low 1.01 | S. cerevisiae deletion strains, locus YNR049C, strain mso1, active compounds read low 0.969 | S. cerevisiae deletion strains, locus YNR052C, strain pop2, active compounds read low 1.02 | S. cerevisiae deletion strains, locus YOL012C, strain htz1 0.756 | S. cerevisiae deletion strains, locus YOL147C, strain pex11, active compounds read low 1.03 | S. cerevisiae deletion strains, locus YOR001W, strain rrp6, active compounds read low 0.97 | S. cerevisiae deletion strains, locus YOR061W, strain CKA2, active compounds read low 1.01 | S. cerevisiae deletion strains, locus YOR069W, strain VPS5, active compounds read low 1.01 | S. cerevisiae deletion strains, locus YOR070C, strain gyp1, active compounds read low 1 | S. cerevisiae deletion strains, locus YOR080W, strain dia2, active compounds read low 0.99 | S. cerevisiae deletion strains, locus YOR083W, strain WHI5, active compounds read low 0.987 | S. cerevisiae deletion strains, locus YOR106W, strain vam3, active compounds read low 0.959 | S. cerevisiae deletion strains, locus YOR136W, strain idh2, active compounds read low 1.03 | S. cerevisiae deletion strains, locus YOR144C, strain elg1, active compounds read low 1.02 | S. cerevisiae deletion strains, locus YOR184W, strain ser1, active compounds read low 1.02 | S. cerevisiae deletion strains, locus YOR231W, strain MKK1, active compounds read low 0.954 | S. cerevisiae deletion strains, locus YOR265W, strain rbl2, active compounds read low 0.996 | S. cerevisiae deletion strains, locus YOR270C, strain vph1, active compounds read low 0.803 | S. cerevisiae deletion strains, locus YOR290C, strain snf2, active compounds read low 1 | S. cerevisiae deletion strains, locus YOR316C, strain cot1, active compounds read low 1.02 | S. cerevisiae deletion strains, locus YPL051W, strain arl3, active compounds read low 1.01 | S. cerevisiae deletion strains, locus YPL078C, strain atp4, active compounds read low 0.994 | S. cerevisiae deletion strains, locus YPL106C, strain sse1, active compounds read low 0.943 | S. cerevisiae deletion strains, locus YPL240C, strain hsp82, active compounds read low 1.01 | S. cerevisiae deletion strains, locus YPL256C, strain CLN2, active compounds read low 1.01 | S. cerevisiae deletion strains, locus YPR119W, strain clb2, active compounds read low 1.02 | S. cerevisiae deletion strains, locus YPR141C, strain kar3, active compounds read low 1.02 | S. cerevisiae deletion strains, locus YPR163C, strain tif3, active compounds read low 1.03 | S. cerevisiae deletion strains, locus YPR167C, strain met16, active compounds read low 1.02 | S. cerevisiae deletion strains, strain wtn01, active compounds read low 1.01 | S. cerevisiae strains, strain wild type, active compounds read low 1.01
